Shown are actives, neighbours in structure and some others; about 4.3% of the full set was active somewhere.
Wnt act = Wnt/beta-catenin pathway activation; AID 743398; actives 1.2% (n = 300,000); Wnt/beta-catenin reporter cell assay, activator, plate reader; activation, % at 9.35 µM; in the data active means activation above about 30%, passing the limit was not always enough; inconclusive means no clear call, values can overlap the other calls
MITF act = activators of MITF-driven TRPM1 promoter activity in SK-MEL-5 cells | AID 588334 | actives 0.75% (n = 300,000) | activation, % at 12.5 µM | SK-MEL-5 TRPM1-promoter luciferase, 24 h; % of positive control, neutral wells = 0;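 active means mean activation of at least 80% with every replicate also reaching 80%; inconclusive means mean reaches 80% but some replicate falls short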
SMARCA2 act = activators of SMARCA2 function; MG213 cells, MMTV-luciferase reporter, dexamethasone, overnight; activation, % at 9.1 µM; actives 1% (n = 370,000); AID 652017; in the data active means activation above about 7.8%
HSF1 inhib = HSF1 inhibition | NIH3T3-HGL HSE-luciferase, MG132-induced, luminescence 8 h; active compounds read low | activity change, negative = inhibition, % at 7.5 µM (by protocol) | actives 0.77% (n = 300,000) | AID 2098;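 active means more than half of replicate wells show activity change below -50%, luminescence cut by over half; inconclusive means some wells, but at most half, below -50%; inactive means no replicate well below -50%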;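 further: luciferase reports HSF-1 transcriptional activity via heat shock element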
esBAF inh = inhibitors of esBAF chromatin remodeling in mouse ES cells. reporter increase, % at 12.5 µM. actives 2% (n = 350,000). Bmi1-luciferase knock-in reporter, 24 h; 100% = twice the neutral-well signal; in the data active means activation above about 40%; inconclusive means no clear call, values can overlap the other calls;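 further: a rise in the Bmi1 reporter signal indicates esBAF inhibition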
HSF1 activator = increases HSF-1 driven luciferase reporter signal. AID 504408. actives 1.7% (n = 300,000). NIH3T3-HGL HSF-1 luciferase reporter, MG132, 8 h; 100% = twice DMSO control signal. activation, % at 9 µM;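 active means mean replicate activation of at least 50% with a set share of replicates each reaching 50%; inconclusive means only one of those two conditions met; inactive means mean below 50% and too few replicates reaching it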
Large screens that a line does not name were inactive; ! = repeats disagree.

CN(C)S(=O)(=O)Oc1cccc(C(=O)Nc2cccc(Cl)c2)c1	Wnt act 31.2, esBAF inh 44.4 (no result: MITF act)
CC(C)NC(=O)Nc1ccc2c(c1)C(=O)N([C@H](C)CO)C[C@H](C)[C@H](CN(C)S(=O)(=O)c1ccccc1)OCCCC[C@H](C)O2	none (no result: Wnt act, MITF act, SMARCA2 act, HSF1 inhib, HSF1 activator)
COc1cc(/C=N/O)ccc1OCc1ccccc1Cl	MITF act 96.0
Oc1ccc(-c2nc3ccccc3s2)cc1	Wnt act 47
COc1ccc(CCNC(=O)c2cc(COc3c(C)cccc3C)on2)c(OC)c1	HSF1 activator 56
C/C(=N\NC(=O)c1ccccc1C)c1ccc(NC(=O)c2cccs2)cc1	esBAF inh 53.2 (no result: Wnt act)
CO[C@H](CN(C)C(=O)Nc1ccc(C(F)(F)F)cc1)[C@@H](C)CN(Cc1ccccc1Cl)[C@H](C)CO	none (no result: Wnt act, MITF act, SMARCA2 act, HSF1 inhib, HSF1 activator)
Cc1cccc(NC(=O)C(=O)NCCCN2CCOCC2)c1	none (no result: esBAF inh)
Cc1cccc(N2CN(Cc3ccco3)CNC2=S)c1	none (no result: esBAF inh)
CN(C)c1ccc2c(c1)[C@H]1C[C@H](CC(=O)NCc3ccc(Cl)cc3)O[C@@H](CO)[C@H]1O2	none (no result: Wnt act, MITF act, SMARCA2 act, HSF1 inhib, HSF1 activator)
COc1cc(/C=C(\C#N)c2ccccn2)ccc1OCc1ccc(Cl)cc1	HSF1 activator 68 (no result: Wnt act, esBAF inh)
COc1ccc(CCNC(=O)c2cc(COc3c(F)cccc3F)on2)c(OC)c1	none
O=C(N[C@H]1C=C[C@@H](CC(=O)N2CCCCC2)O[C@H]1CO)c1ccc2c(c1)OCO2	none (no result: Wnt act, MITF act, SMARCA2 act, HSF1 inhib, HSF1 activator)
Nc1ccc(-c2nc3ccc(C(=O)O)cc3s2)cc1	none (no result: esBAF inh)
CC1CCCCN1C(=O)CSc1nnc(-c2ccc(Cl)s2)o1 (centres undefined)	esBAF inh 63 (no result: Wnt act)
COCC(=O)N(C)C[C@@H]1Oc2cc(C3=CCCC3)ccc2S(=O)(=O)N([C@@H](C)CO)C[C@@H]1C	none (no result: Wnt act, MITF act, SMARCA2 act, HSF1 inhib, HSF1 activator)
O=C1CC(c2ccc(O)cc2)Oc2cc(O)cc(O)c21 (centres undefined)	none
Cc1cc(OCc2cc(C(=O)N(C)CCOc3ccccc3)no2)cc(C)c1Cl	none
Cc1ccc(NC2c3ncccc3C(=O)N2C2CCCCC2)cc1 (centres undefined)	HSF1 activator 66.7 (no result: Wnt act, esBAF inh)
Cc1cc(=O)n2[nH]c(-c3ccc(Cl)cc3)cc2n1	SMARCA2 act 7.8, esBAF inh inconclusive (no result: Wnt act)
CCOc1cc(C(=O)NC2=NCCS2)cc(OCC)c1OCC	none (no result: esBAF inh)
C/C(=N\NC(=O)c1ccc2c(c1)OCCO2)c1ccccc1	Wnt act 47.3 (no result: MITF act)
COc1ccc(C2CC(c3ccc4ccccc4c3)=NN2C(=O)CNC2CCCCC2)cc1 (centres undefined)	none (no result: esBAF inh)
O=C(NCC[C@H]1CC[C@H](NC(=O)C2CCCC2)[C@H](CO)O1)c1ccc(F)cc1	none (no result: Wnt act, MITF act, SMARCA2 act, HSF1 inhib, HSF1 activator)
CC(C)(C)OC(=O)N1CCC(CC2CC(c3ccccc3)=NO2)(C(=O)NCc2ccccc2)CC1 (centres undefined)	none (no result: HSF1 inhib, HSF1 activator)
Nc1nc(CN2CCCCCC2)nc(Nc2ccccc2)n1	none (no result: esBAF inh)
COc1cc(NC(=O)C(C)C)ccc1NC(=O)c1ccco1	MITF act 90.6
C[N+](C)(C)c1ccc(/C=N/Nc2nc(Cl)c(C#N)c(Cl)c2Cl)cc1	none (no result: esBAF inh)
CCC(=O)N[C@H]1CC[C@H](CCn2cc(C3CC3)nn2)O[C@@H]1CO	none (no result: Wnt act, MITF act, SMARCA2 act, HSF1 inhib, HSF1 activator)
O=C(CN1C(=O)c2ccccc2S1(=O)=O)c1ccc(F)cc1	none (no result: MITF act, esBAF inh)
Oc1ccc(/C=N/N(c2ccccc2)c2ccccc2)cc1O	HSF1 activator 82.6
CC(C)(C)c1cc(NCCCn2ccnc2)n2ncc(-c3ccc(Cl)cc3)c2n1	none (no result: Wnt act)
Cc1nnc(SCC2=C(C(=O)O)N3C(=O)C(NC(=O)c4cccc(F)c4F)C3SC2)s1 (centres undefined)	HSF1 activator 63 (no result: esBAF inh)

Screening data (PubChem BioAssay)
